Here are results for 13 molecules from PubChem BioAssay (NCATS).

Common to all, as to test: Primary qHTS to identify gynecologic anti-cancer compounds using libraries of approved drugs and bioactive compounds (AID 1345084); also: nearly all actives have a fitted effect of over 55% in size
The test system of assay [1] is C33A. The note with it: Gynecologic cancer cell panel viability, ATPlite luminescence, 48 h; series mostly up to 57.5 µM. In a few lines: (§1)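 Cytotoxicity screen measuring ATP content by luciferase luminescence. Each compound is applied at five concentrations for 48 h at 37 C with 5% CO2.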
Background: ATP-based viability assays read luminescence as a measure of living cells.

The subject of assay [2] is CAOV3. The conditions noted are these: Gynecologic cancer cell panel viability, ATPlite luminescence, 48 h; series mostly up to 57.5 µM. In a few lines: as §1
Assay [3] concerns CASKI. The note with it: Gynecologic cancer cell panel viability, ATPlite luminescence, 48 h; series mostly up to 57.5 µM. The method in brief:
as §1

In assay [4] the test system is Es-2. The note with it: Gynecologic cancer cell panel viability, ATPlite luminescence, 48 h; series mostly up to 57.5 µM. In a few lines:
as §1

Assay [5] deals with Hek293T. The conditions noted are these: Gynecologic cancer cell panel viability, ATPlite luminescence, 48 h, control line for the selectivity index; series mostly up to 57.5 µM. In a few lines:
as §1

Assay [6] relates to JEG-3. The note with it: Gynecologic cancer cell panel viability, ATPlite luminescence, 48 h; series mostly up to 57.5 µM. The method in brief: as §1
Assay [7] deals with OV90. The note with it: Gynecologic cancer cell panel viability, ATPlite luminescence, 48 h; series mostly up to 57.5 µM. The method in brief:
as §1

Assay [8] deals with PA-1. The conditions noted are these: Gynecologic cancer cell panel viability, ATPlite luminescence, 48 h; series mostly up to 57.5 µM. In a few lines: as §1
For assay [9], the system named is SKOV3. The note with it: Gynecologic cancer cell panel viability, ATPlite luminescence, 48 h; series mostly up to 57.5 µM. The method in brief: as §1
Assay [10] concerns Tov112D. The note with it: Gynecologic cancer cell panel viability, ATPlite luminescence, 48 h; series mostly up to 57.5 µM. In a few lines:
as §1

Assay [11] relates to Tov-21-G. The conditions noted are these: Gynecologic cancer cell panel viability, ATPlite luminescence, 48 h; series mostly up to 57.5 µM. In a few lines:
as §1

Assay [12] concerns HeLa. The note with it: Gynecologic cancer cell panel viability, ATPlite luminescence, 48 h; series mostly up to 57.5 µM. The method in brief: as §1

Molecules are shown by their SMILES. Results filed as inconclusive are left out. Unmarked numbers belong to inactive results. Calls of active or inactive are those of the source. Calls follow the shape of the dose curve; as a rule, active = well fitted cell-killing curve with a large enough effect; inconclusive = small, poorly fitted or top-dose-only effect, or effect the other way; inactive = flat fitted curve, though single readings scatter.
% is scaled to controls: 0 for no effect and ±100 for the full control effect; potency is read from the fitted curve at half-maximal effect.

For the molecule `CC1(C)CC[C@@]2(C(=O)O[C@@H]3O[C@H](CO)[C@@H](O)[C@H](O)[C@H]3O)C(C1)C1=CCC3[C@@]4(C)CC[C@@H](O[C@@H]5O[C@H](C(=O)O)[C@@H](O[C@@H]6OC[C@@H](O)[C@H](O)[C@H]6O)[C@H](O[C@@H]6OC[C@](O)(CO)[C@H]6O)[C@H]5O)C(C)(C)C4CC[C@@]3(C)[C@]1(C)C[C@H]2O` (stereo partly drawn), the activity change, negative = cytotoxicity is -0.239% [at 11.6 µM] in [1]; -43.7% [at 11.6 µM] in assay [2]; -25.1% [at 11.6 µM] in assay [3]; -7.12% [at 11.6 µM] in assay [4]; 3.52% [at 11.6 µM] in [5]; -1.03% [at 11.6 µM] in assay [6]. The activity change, negative = cytotoxicity in assay [7] was -1.26% [at 11.6 µM]; in assay [8], -34.8% [at 11.6 µM]; in assay [9] it was -2.96% [at 11.6 µM]; in assay [10], -29.7% [at 11.6 µM].
As for `CCCCNc1ccc(-c2ccc(CN3CCOCC3)cn2)c(NC2CCC(O)CC2)c1` (stereo not drawn), the Potency result in assay [1], in assay [3], in assay [4], in assay [5], in [6] and in [7] was “inactive” each time. The Potency result in assay [9], in [11] and in assay [10] was “inactive” in each case. Also, the Potency in assay [2] is 1.78 µM (active).
Regarding `O=C1NC(=O)C(c2cn3c4c(cccc24)CCC3)C1c1c[nH]c2ccccc12` (stereo not drawn), the Potency was 20 µM (active) in assay [1]; 10 µM (active) in [4]; 3.16 µM (active) in assay [12]; 3.16 µM (active) in assay [8]; 5.01 µM (active) in assay [10]. In addition, the Potency result in assay [2] and in assay [3] was “inactive” throughout.
Turning to `CC[C@@H](N)CNc1ccnc(-c2cc(-c3cnn(C)c3)ccc2O)n1`, the Potency in assay [1] was 8.91 µM (active); in assay [3], 3.98 µM (active); in assay [4] it was 20 µM (active); in assay [5], 11.2 µM (active); in assay [6], 12.6 µM (active); in assay [8], 7.94 µM (active). Moreover, the figures for the Potency in assay [11] and in [10] were 8.91 µM (active) and 10 µM (active), respectively. Besides, in assay [2], the Potency result is “inactive”.
As to `Cc1cnc(Nc2ccc(F)cc2Cl)nc1-c1c[nH]c(C(=O)NC(CO)c2cccc(Cl)c2)c1` (stereo not drawn), the Potency entry in [1], in [2], in assay [3], in assay [4], in assay [5] and in assay [6] was “inactive” each time. Also, the Potency result in assay [9] and in assay [10] was “inactive” throughout. Further, in [8], the Potency is 8.91 µM (active).
As to `C=C(C)C(=O)O[C@H]1C[C@@](C)(O)C(=O)CC(O)/C(C)=C\[C@H]2OC(=O)C(=C)[C@H]12` (stereo partly drawn), the Potency result in assay [1], in assay [2], in assay [3], in assay [12], in assay [5] and in assay [6] was “inactive” throughout. Also, the Potency entry in assay [7] and in [10] was “inactive” in each case.
As for `Cc1c[nH]c2nccc(Oc3c(F)cc(Nc4cc(Cl)nc(N)n4)cc3F)c12`, the Potency result in [1], in assay [2], in assay [3] and in assay [7] was “inactive” each time. Besides, the Potency in [4] was 12.6 µM (active); in assay [12], 7.94 µM (active); in assay [10] it was 7.94 µM (active).
On to `CCC(CC)C(=O)Nc1sc2c(c1C#N)CCC(C(C)(C)CC)C2` (stereo not drawn), for which the Potency entry in [1], in assay [2], in assay [3], in assay [4], in assay [12] and in assay [6] was “inactive” in each case. The Potency result in assay [7], in assay [8], in [11] and in assay [10] was “inactive” each time.
For the molecule `CC(=O)O[C@@H]1C[C@H](O)[C@@]23CO[C@H](O)[C@]1(C)C2C[C@@H](O)[C@]1(C)C3C(=O)[C@H](OC(C)=O)[C@@]2(C)[C@H](c3ccoc3)C[C@H]3O[C@]321` (stereo partly drawn), the Potency is 1.12 µM (active) in assay [1]; 1.12 µM (active) in [2]; 0.501 µM (active) in assay [4]; 2.51 µM (active) in [5]; 0.562 µM (active) in assay [8]; 0.316 µM (active) in assay [10]. Further, the Potency result in assay [3] and in assay [6] was “inactive” throughout.
Turning to `C(#Cc1nc2ncccc2nc1OCCN1CCCC1)c1ccccc1`, the Potency in assay [1] is 7.08 µM (active); in [2], 7.08 µM (active); in assay [3], 17.8 µM (active); in assay [4] it was 3.55 µM (active); in assay [5] it was 10 µM (active); in assay [8] it was 6.31 µM (active). For the same molecule, the Potency in [9], in assay [11] and in [10] was 14.1 µM (active) each time.
As for `COc1cc(O)cc(C)c1C(=O)O[C@H]1[C@@H](OC(C)=O)[C@H](n2ccc(=O)[nH]c2=O)O[C@@H]1CO`, the Potency result in [1], in assay [2], in assay [3], in [4], in assay [12] and in assay [6] was “inactive” each time. The Potency entry in assay [7], in assay [8], in assay [9], in assay [11] and in assay [10] was “inactive” throughout.
With `COc1cc(OC)cc(C(=O)Nc2ccc(Cl)c(-c3nc4ccc(N(C)C)cc4[nH]3)c2)c1`, the Potency result in [1], in assay [2], in assay [3], in assay [4], in assay [12] and in assay [6] was “inactive” each time. Moreover, the Potency result in assay [8], in assay [9], in [11] and in assay [10] was “inactive” throughout.
As for `C=C(CCC1=C(C)[C@H]2[C@H](CC3[C@@H]4CC=C5C[C@@H](O)C[C@@H](O)[C@]5(C)C4[C@H](O)C[C@@]32C)O1)CO[C@@H]1O[C@H](CO)[C@@H](O)[C@H](O)[C@H]1O` (stereo partly drawn), the Potency in [1] is 1.26 µM (active); in assay [2], 3.55 µM (active); in assay [3], 3.16 µM (active); in [4], 3.16 µM (active); in assay [12], 3.16 µM (active); in assay [5], 3.16 µM (active). Moreover, the Potency in assay [8] was 3.16 µM (active); in assay [9] it was 2.82 µM (active); in [11], 2.51 µM (active); in assay [10], 1.12 µM (active).
